Ten compounds from PubChem BioAssay can be followed below.

The nature of experiment [1]: anti-His antibody binders, primary screen, artefact control for SMM control protein annotation, biochemical, small-molecule microarray, 635 nm fluorescence (AID 1128).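 Also: score merges feature fluorescence with signal-to-noise for each printed compound spot.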 The settings on record: anti-His Alexa647 antibody binding, higher = more signal.
Experiment [2] has as its system Human papillomavirus type 1a E7 protein (residues 1-88). In words: HPV1a E7 small-molecule binders, primary screen, biochemical, small-molecule microarray, residues 1-88, 635 nm (AID 1129). The settings on record: small-molecule microarray binding, fluorescence 635 nm; higher = more signal.
Experiment [3] deals with Focal adhesion kinase 1 (Homo sapiens) (UniProt Q05397). The experiment is described as follows: small-molecule microarray binders of FAK, primary screen, biochemical, 635/667 nm fluorescence, BSA, DTT (AID 1130).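 Also: composite of spot emission at 667 nm and signal to noise over triplicate slides.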 The settings on record: PTK2 binding, 635 nm fluorescence, higher = more signal.
Chain of Focal adhesion kinase 1 (Homo sapiens) (Q05397 whole entry, looked up): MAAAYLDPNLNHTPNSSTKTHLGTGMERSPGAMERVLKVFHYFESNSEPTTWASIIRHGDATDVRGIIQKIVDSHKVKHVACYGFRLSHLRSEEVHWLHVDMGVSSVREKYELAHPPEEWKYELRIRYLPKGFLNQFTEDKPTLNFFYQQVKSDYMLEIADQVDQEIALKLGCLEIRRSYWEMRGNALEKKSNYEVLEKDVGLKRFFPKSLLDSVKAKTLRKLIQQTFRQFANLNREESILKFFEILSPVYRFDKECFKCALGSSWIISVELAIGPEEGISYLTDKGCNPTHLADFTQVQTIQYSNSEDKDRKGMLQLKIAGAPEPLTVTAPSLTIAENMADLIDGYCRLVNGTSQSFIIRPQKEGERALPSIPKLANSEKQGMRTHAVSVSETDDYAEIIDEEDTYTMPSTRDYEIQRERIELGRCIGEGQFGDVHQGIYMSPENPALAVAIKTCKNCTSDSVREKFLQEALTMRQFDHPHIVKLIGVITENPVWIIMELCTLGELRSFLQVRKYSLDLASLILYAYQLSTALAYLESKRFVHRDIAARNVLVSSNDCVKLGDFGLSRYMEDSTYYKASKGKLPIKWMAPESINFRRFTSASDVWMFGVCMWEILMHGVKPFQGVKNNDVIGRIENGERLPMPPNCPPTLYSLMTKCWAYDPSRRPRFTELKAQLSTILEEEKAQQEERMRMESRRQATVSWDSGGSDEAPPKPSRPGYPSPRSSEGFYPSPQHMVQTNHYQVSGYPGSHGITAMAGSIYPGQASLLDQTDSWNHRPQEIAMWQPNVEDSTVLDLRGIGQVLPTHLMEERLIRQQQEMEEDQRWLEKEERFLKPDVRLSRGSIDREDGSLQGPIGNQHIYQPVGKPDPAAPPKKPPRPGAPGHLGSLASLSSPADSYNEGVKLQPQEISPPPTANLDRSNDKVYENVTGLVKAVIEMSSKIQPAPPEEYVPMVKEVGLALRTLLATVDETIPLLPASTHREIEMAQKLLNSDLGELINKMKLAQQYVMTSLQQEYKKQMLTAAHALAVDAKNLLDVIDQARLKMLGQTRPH
Experiment [4] deals with Fibrinogen (Alexa647-labelled). In words: fibrinogen binders on compound microarrays, profiling panel, artefact control for SMM control-protein annotation, biochemical, small-molecule microarray, 635/667 nm fluorescence (AID 1131).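 Also: z-score merges 667 nm fluorescence with per-spot signal-to-noise over triplicate slides.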 As to conditions: fibrinogen-A647 binding fluorescence, higher = more signal.
For experiment [5], the target named is Follistatin (Homo sapiens) (UniProt P19883). In words: follistatin binders on small-molecule microarrays, primary screen, biochemical, small-molecule microarray, 635/667 nm fluorescence (AID 1132). As to conditions: FST binding, 635 nm fluorescence, higher = more signal.
Chain of Follistatin (Homo sapiens) (P19883 whole entry, looked up): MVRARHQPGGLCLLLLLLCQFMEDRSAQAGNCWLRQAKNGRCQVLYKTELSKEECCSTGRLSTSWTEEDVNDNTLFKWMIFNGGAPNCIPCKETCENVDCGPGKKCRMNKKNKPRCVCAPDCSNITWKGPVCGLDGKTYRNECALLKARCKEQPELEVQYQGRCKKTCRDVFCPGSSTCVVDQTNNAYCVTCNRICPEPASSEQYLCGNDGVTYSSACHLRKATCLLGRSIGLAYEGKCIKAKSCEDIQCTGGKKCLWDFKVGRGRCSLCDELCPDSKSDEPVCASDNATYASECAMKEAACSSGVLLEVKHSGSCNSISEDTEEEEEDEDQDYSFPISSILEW
Experiment [6] has as its target Fibroblast growth factor 2 (Homo sapiens) (UniProt P09038). The experiment is described as follows: FGF2 binders on small-molecule microarrays, primary screen, biochemical, small-molecule microarray, 635/667 nm fluorescence (AID 1133). The settings on record: small-molecule microarray binding, FGF2, fluorescence 635/667; higher = more signal.
Experiment [7] can be described thus: mitochondrial membrane potential change in A549 cells, profiling panel, cell-based, JC-1 fluorescence, basal, 24 h, 100 nL (AID 1138).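 Also: A549 lung adenocarcinoma cells under basal conditions with no added stimulus; test concentration not given here.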 The settings on record: higher = more signal.
Another experiment deals with Lefty1. In words: Lefty1 binders on small-molecule microarrays, primary screen, biochemical, small-molecule microarray, 635/667 nm fluorescence (AID 1139). The settings on record: small-molecule microarray binding, fluorescence 635/667; higher = more signal.
Experiment [8] has as its system wheat germ agglutinin (Triticum aestivum), Alexa647-labelled. In words: wheat germ agglutinin binders on compound microarrays, profiling panel, artefact control for SMM control-protein annotation, biochemical, small-molecule microarray, 635/667 nm fluorescence (AID 1140).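 Also: score merges 667 nm feature emission with signal to noise over triplicate slides.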 As to conditions: WGA-A647 binding, 635 nm fluorescence, higher = more signal.
Experiment [9] has as its target Luciferin 4-monooxygenase (Photinus pyralis) (UniProt P08659). The experiment is described as follows: firefly luciferase enzyme inhibitors, primary screen, biochemical, luminescence, purified enzyme, 2006 set (AID 1141).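 Also: cell-free assay with purified firefly luciferase at 100 ng per well in PBS; test concentration not given here.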 The settings on record: SteadyGlo luminescence, 30 min, higher = more signal, called active from +8 up or from −8 down.

Structures are written as SMILES. The source made the active and inactive calls.

Chain of Luciferin 4-monooxygenase (Photinus pyralis) (P08659 whole entry, looked up): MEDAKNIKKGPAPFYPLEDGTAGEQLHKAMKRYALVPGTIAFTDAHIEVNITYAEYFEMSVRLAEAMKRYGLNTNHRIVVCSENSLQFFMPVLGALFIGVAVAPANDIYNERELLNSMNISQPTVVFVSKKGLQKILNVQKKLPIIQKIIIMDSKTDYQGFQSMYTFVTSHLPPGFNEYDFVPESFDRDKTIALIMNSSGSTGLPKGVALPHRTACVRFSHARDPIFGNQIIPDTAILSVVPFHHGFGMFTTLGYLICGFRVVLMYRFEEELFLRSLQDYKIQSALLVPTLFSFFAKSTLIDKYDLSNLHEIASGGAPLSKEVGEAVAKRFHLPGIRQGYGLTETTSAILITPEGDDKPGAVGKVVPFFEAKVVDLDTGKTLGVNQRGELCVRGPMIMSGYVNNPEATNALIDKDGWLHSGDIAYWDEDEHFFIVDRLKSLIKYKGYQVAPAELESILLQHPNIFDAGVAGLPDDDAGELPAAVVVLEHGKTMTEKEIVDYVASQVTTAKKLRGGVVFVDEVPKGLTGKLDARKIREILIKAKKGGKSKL
Chain of Fibroblast growth factor 2 (Homo sapiens) (P09038 whole entry, looked up): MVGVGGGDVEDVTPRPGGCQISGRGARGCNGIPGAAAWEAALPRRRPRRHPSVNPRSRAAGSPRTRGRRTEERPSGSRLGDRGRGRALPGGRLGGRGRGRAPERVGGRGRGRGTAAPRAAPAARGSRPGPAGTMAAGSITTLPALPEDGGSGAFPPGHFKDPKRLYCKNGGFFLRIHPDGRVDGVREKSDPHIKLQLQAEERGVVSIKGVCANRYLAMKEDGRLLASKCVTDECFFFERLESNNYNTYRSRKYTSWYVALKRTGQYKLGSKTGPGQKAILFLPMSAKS

As to `COC(=O)C(CC#Cc1ccc2c(c1)[C@]1(C(=O)N2)[C@H](C(=O)Nc2nc3ccccc3s2)[C@H]2C(=O)O[C@H](c3ccccc3)[C@H](c3ccccc3)N2[C@@H]1c1ccc(OCCO)cc1)C(=O)OC`, the composite z-score in experiment [1] was determined as 1.94; in experiment [2], 1.1; in [3], 0.539; in experiment [4], 0.978; in [5], 1.45; in experiment [6] it was 1.39. Also, the values for the composite z-score (in the experiment with Lefty1; in experiment [8]) were 1.27 and 1.07, respectively. The z-score in [7] was -1.94; in experiment [9] it was -4.66 (inactive).

For `CS(=O)(=O)CCOC(=O)C1=CC(CCCO)=CC(C2CC2)N(Cc2cccc(OC(F)(F)F)c2)C=C1C(=O)OCCS(C)(=O)=O` (stereo not given), the composite z-score in experiment [1] was 1.96; in experiment [2], 0.852; in experiment [3], 0.386; in [4], 0.701; in experiment [5], -0.0478; in [6] it was -0.256. The results for the composite z-score (in the experiment with Lefty1; in experiment [8]) were 0.126 and 0.927, respectively. Also, the z-score in experiment [7] was 1.62; in experiment [9], -1.6 (inactive).

Turning to `CCC(CC)C(O)C1C=CC2C(=O)N(c3ccccc3)C(=O)C2N1Nc1ccc([N+](=O)[O-])cc1` (stereo not given), the composite z-score is 0.838 in [1]; 1.23 in experiment [2]; 1.19 in experiment [3]; 0.895 in experiment [4]; 0.081 in [5]; -0.348 in experiment [6]. In addition, the composite z-score in the experiment on Lefty1 worked out at 0.138; in experiment [8], 1.11. Moreover, the z-score was -1.38 in experiment [7] and 1.14 (inactive) in experiment [9].

Consider `CC(C)C[C@@H]1NC(=O)[C@@]23C(=O)N[C@@H](Cc4ccccc4)C2[C@H](C)[C@@]2(C)O[C@H]2C3/C=C/C/C=C\CNC(=O)[C@@H](C)NC1=O` (stereo not given in full), for which the composite z-score was -0.471 in experiment [1]; -0.522 in experiment [2]; -0.647 in experiment [3]; -0.67 in [4]; 0.418 in experiment [5]; 0.901 in experiment [6]. Also, the composite z-score with Lefty1 turned out to be 0.709; in [8] it was 0.808. Besides, the z-score is 0.0204 in experiment [7] and 0.757 (inactive) in experiment [9].

`COc1ccc([Si](C)(C)[C@H]2[C@H](CCO)O[C@@]3(C(=O)N(Cc4ccc(N5C(=O)c6ccccc6Oc6ccccc65)cc4)c4ccccc43)[C@@H]2C)cc1`: the composite z-score was -0.486 in experiment [1]; -0.76 in [2]; -0.266 in [3]; 0.348 in experiment [4]; -1.14 in experiment [5]; -0.968 in [6]. The results for the composite z-score (in the experiment on Lefty1; in [8]) were -0.865 and 0.0124, respectively. Also, the z-score in experiment [7] is 1.26; in experiment [9], -0.652 (inactive).

In the case of `CCc1cccc(NC(=O)O[C@H]2[C@H](OC(=O)Nc3ccccc3)[C@H](OC(=O)Nc3ccccc3)[C@@H](OC)O[C@@H]2CO)c1`, the composite z-score in experiment [1] turned out to be 1.14; in experiment [2] it was 1.26; in [3] it was 1.53; in experiment [4], 0.571; in experiment [5], 1.16; in [6], 0.216. In addition, the composite z-score was determined as 0.0478 with Lefty1 and 0.751 in [8]. The z-score in [7] was -1.55; in experiment [9], 0.234 (inactive).

For `COc1ccc(C(O)C2C=CC3C(=O)N(c4ccccc4)C(=O)C3N2Nc2ccccc2F)cc1` (stereo not given), the composite z-score in [1] was 2.35; in experiment [2], 1.18; in [3], 0.616; in experiment [4], 0.918; in experiment [5], 0.244; in [6], -0.276. For the same compound, the composite z-score in the experiment on Lefty1 is -0.2; in [8], 0.265. For the same compound, the z-score in [7] is -0.652; in experiment [9], 1.31 (inactive).

Take `Cc1cccc([C@H]2C[C@H]3C(Br)=C[C@@H]2C(=O)[C@]32CO2)c1`: the composite z-score in experiment [1] was -0.255; in experiment [2] it was -1.61; in experiment [3], -0.181; in experiment [4], -0.145; in [5], 0.243; in experiment [6], 0.291. For the same compound, the results for the composite z-score (in the experiment on Lefty1; in experiment [8]) were 0.154 and -0.278, respectively. Further, the values for the z-score in [7] and in experiment [9] were 0.518 and -0.425 (inactive), respectively.

With `C=CCC(OC(C)=O)[C@@H]1[C@@H](N(Cc2ccc(-c3ccccc3)cc2)C(=O)Cc2ccc(F)cc2)c2cc(OCCCO)ccc2N1C(=O)Cc1ccc2ccccc2c1` (stereo not given in full), the composite z-score in experiment [1] is -0.631; in experiment [2], -0.0842; in experiment [3], 0.318; in experiment [4], -0.198; in experiment [5] it was 0.305; in experiment [6], -0.0712. Also, the results for the composite z-score (with Lefty1; in experiment [8]) were -0.0639 and 0.139, respectively. Further, the results for the z-score in experiment [7] and in experiment [9] were 1.85 and -1.2 (inactive), respectively.

As to `CC(C)C(=C=CC[C@@H](O)c1cccc(OCCO)c1)C[C@@H](O)COCc1ccccc1`, the composite z-score in experiment [1] was 0.292; in experiment [2], 0.158; in [3] it was -0.276; in experiment [4], 0.0013; in experiment [5] it was 0.844; in experiment [6], 0.34. Besides, the composite z-score in the experiment with Lefty1 came out at 0.318; in experiment [8], 0.866. Also, the z-score in experiment [7] is 1.6; in experiment [9] it was -2.11 (inactive).
